Shown are actives, neighbours in structure and some others; about 13% of the full set was active somewhere.
Pf growth 96h = P. falciparum growth inhibition at 96 hours; P. falciparum luciferase reporter growth, 96 h; Potency, µM (doses to about 28.7 µM), inactives show at the top dose activity change, negative = inhibition, hits mostly inhibitors; 320,000 tested, 6.9% active; note: potency is the fitted concentration of half-maximal effect
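96 h incubation, 37 C, 5% CO2, of luciferase-reporter P. falciparum-infected RBCs (2% hematocrit, 0.05% parasitemia final) with test compounds; endpoint luminescence.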
HCV inh = inhibitors of hepatitis C virus infection; Huh7.5.1 HCVcc-Cre infection, luciferase reporter, 44 h; Potency, µM (highest dose often 41.8 µM), without a hit: top-dose activity change, negative = inhibition, usual class: inhibitors; 340,000 tested, 3.4% active; AID 651820; note: potency is the fitted concentration of half-maximal effect
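Infectious HCV cell culture screen: compound-treated cells (1,000/well, pre-plated 4 h) are infected with HCVcc-Cre at roughly 0.5 moi and grown 44 h. Infection is quantified by luciferase signal after 15 min substrate incubation at room temperature.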
Pf growth 48h = inhibits P. falciparum growth in the first generation, 48 h. P. falciparum luciferase growth in erythrocytes, 48 h. Potency, µM (highest dose often 28.7 µM), for the others: at the top dose activity change, negative = inhibition, usual class: inhibitors. 310,000 tested, 5.9% active. AID 504832; note: potency is the fitted concentration of half-maximal effect
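Luminescence readout; reporter = integrated firefly luciferase in P. falciparum. RBC culture at 2% hematocrit, 0.1% parasitemia final, 37 C/5% CO2; decreased signal taken as growth inhibition.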
HCMV inh = human cytomegalovirus inhibition. AID 1259415. activity change, negative = inhibition, % at 57.5 µM. 410,000 tested, 4.5% active. HFF cells, HCMV-luciferase reporter, 72 h; active compounds read low; in the data active = activity change below about -60%; inconclusive = no clear call, values can overlap the other calls; inactive = above about -39%
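Two-dose cell screen: HFF monolayers treated with compounds and infected with luciferase-expressing HCMV at 1 PFU/cell, 72 h at 37C, then lysed for luciferase measurement.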
An asterisk follows results filed as active; ? = inconclusive; nt = no result shown; ! = not confirmed by another sample; [ ] = dose if it differs, or a comment. Unless noted, calls come from the whole dose curve; as a rule, active = well fitted inhibition curve with a large enough effect; inconclusive = small, poorly fitted or top-dose-only effect, or another doubt; inactive = no such curve, though single readings can be large or run the other way. % is set by controls: 0 for no effect and ±100 for the full control effect.

SMILES	Pf growth 96h	HCV inh	Pf growth 48h	HCMV inh
Cc1ccc(-c2c(C(=O)N/N=C/c3cccs3)nnn2-c2nonc2N)cc1	1.17µM*	0.3%	?	nt
CCN1CCN(c2ccc(NC(=O)c3ccc4c(c3)[nH]c(=O)n4Cc3ccc(F)cc3)cc2)CC1	13.1µM*	7.08µM*	7.38µM*	?
Cc1cccc(NC(=O)c2cccc(NC(=O)c3ccccc3)c2)n1	13.1µM*	?	0.1%	-12.7
O=C(CSc1nc2ccsc2c(=O)n1Cc1ccc(F)cc1)NCc1ccc(Cl)cc1	nt	nt	nt	26.3
O=C(Nc1ccc(F)c(Cl)c1)Nc1csc2ccccc12	?	?	?	-98.4*
COc1ccc(/C=C/C(=O)c2ccc3c(c2)OCO3)c(OC)c1	194.4%	-10.7%	192.0%	92.4
CC(=O)c1cccc(NC(=O)c2nc(-c3ccccc3)n(-c3cccc(Cl)c3)n2)c1	nt	nt	nt	13.4
COc1ccc(OC)c(-c2cc(C3CCN(c4ncccc4[N+](=O)[O-])CC3)[nH]n2)c1	9.28µM*	11.2µM*	8.28µM*	-29.5
COc1ccc(N(C)C(=O)c2cc3c(s2)-c2ccccc2OC3)c(OC)c1	?	?	?	-23.0
CN(CCNC(=O)C1CC(=O)N(c2ccc(F)c(Cl)c2)C1)Cc1ccccc1 (stereo unspecified)	nt	-28.8%	?	-67.3*
Cc1ccc(NC(=O)NCC2CCN(Cc3cccc(Cl)c3)CC2)cc1Cl	?	-23.5%	?	-92.5*!
Cc1ccc(CSCC(=O)N2CCN(c3ccccc3)CC2)cc1	4.15µM*	-3.0%	-7.4%	?
CN1CCN(C2Cc3cc(Cl)ccc3Sc3cc(F)ccc32)CC1 (stereo unspecified)	nt	?	nt	-77.5*
CCOc1ccccc1C(=O)NCC(=O)OCc1csc(CC(=O)Nc2ccc(C)cc2)n1	34.9%	-1.8%	-1.4%	1.8
CCCc1nc2ccc(C)cn2c1Cc1ccccc1C(F)(F)F	nt	nt	nt	-69.1*
O=C1[C@H]2[C@@H](c3ccc(Cl)cc3)N3C(=O)N(c4cccc(Cl)c4)C(=O)[C@@]3(Cc3ccccc3)[C@H]2C(=O)N1C1CCCCC1	5.86µM*	8.6%	2.08µM*	-5.1
CCOC(=O)c1nnn(-c2nonc2N)c1CSc1ccccc1	3.29µM*	-2.7%	nt	-25.3
CCCCn1c2c(c(=N)c3ccccc31)CCC2	?	-17.1%	0.415µM*	-36.2
COc1ccc(N=C2SC(CC(=O)Nc3ccccc3OC)C(=O)N2Cc2ccco2)cc1 (stereo unspecified)	?	?	-77.6%	-33.9
CCN(CC)CC#CCC(O)(c1ccccc1)C1CCCCC1 (stereo unspecified)	177.2%	?	14.5%	-8.1
Cc1cc(C)c(NC(=S)NC(=O)c2ccc(-c3ccccc3)cc2)c(C)c1	21.9%	3.0%	-20.9%	-84.0*
Cn1c(=O)c2c(nc(N/N=C/c3cccs3)n2Cc2ccccc2)n(C)c1=O	10.4µM*	?	?	?
COc1ccc2c(c1)c1c(c(=O)n(-c3ccc(OC)c(OC)c3)c(=O)n1CC(=O)N1CCCC1)n2C	nt	nt	nt	14.5
Clc1cccc(OCCN2CCN(CCOc3cccc(Cl)c3)CC2)c1	?	?	2.9%	-96.1*
CCc1ccc(NC(=O)CSC2=Nc3ccccc3C3=NC(CCC(=O)NCCc4ccccc4)C(=O)N23)cc1 (stereo unspecified)	nt	nt	nt	-9.2
SMILES	Pf growth 96h	HCV inh	Pf growth 48h	HCMV inh
CCOC(=O)c1c(NC(=O)CSc2nnc(-c3c[nH]c4ccccc34)n2CC)sc2c1CCCC2	11.7µM*	?	?	-30.5
CCc1cc(=O)oc2c(CNCc3c(F)cccc3Cl)c(O)ccc12	?	-17.7%	9.28µM*	-30.2
O=C(CN1CCN(S(=O)(=O)c2ccc(F)cc2)CC1)NCC1(N2CCOCC2)CCCCC1	-14.5%	12.9%	?	-14.9
CCN(CC)c1ccc(NC(=O)c2ccc(NC(=O)C3CCCO3)cc2)c(C)c1 (stereo unspecified)	7.2%	-28.2%	-29.0%	?
Cc1ccc(C)c(-c2nnc(NC(=O)c3ccc([N+](=O)[O-])o3)o2)c1	9.28µM*	?	9.28µM*	-74.1*
CC(=O)NC(c1ccccc1)c1cc(Cl)c2cccnc2c1O (stereo unspecified)	?	10µM*	0.828µM*	-95.0*
COc1cccc(NC(=O)COC(=O)c2c3c(nc4ccccc24)CCC(C)C3)c1 (stereo unspecified)	?	2µM*	?	-25.2
COc1cccc(-c2cccc(NC(=O)C3CCN(Cc4ccc(C)o4)CC3)c2)c1	-32.5%	-11.2%	-22.6%	0.0
Cc1nn(-c2ccccc2)c(OC(=O)C(C)(C)C)c1Sc1ccccc1	nt	nt	nt	23.1
O=C(Cc1ccccc1)Nc1ccccc1C(=O)N1CCCCC1	0.1%	-11.2%	6.2%	-34.3
Cc1cn2c(=O)c(S(=O)(=O)Nc3ccc(OC(F)(F)F)cc3)c(C)nc2s1	nt	nt	nt	-0.3
CCOC(=O)c1c(-c2ccc(C)cc2)csc1NC(=O)c1nc(SC(C)C)ncc1Cl	nt	nt	nt	1.5
CCOC(=O)C(C)n1cnc2c(nnn2-c2ccc(C)cc2)c1=O (stereo unspecified)	7.38µM*	-1.2%	nt	?
CC(C)(C)c1cccc(Cn2nnc3ccccc32)c1O	?	?	9.28µM*	?
OC(Cn1c2ccccc2c2ccccc21)C[n+]1cccc2ccccc21 (stereo unspecified)	3.29µM*	8.6%	6.57µM*	-26.6
COc1ccc2c(CC(=O)Nc3ccc(C)cc3)coc2c1	nt	nt	nt	2.9
CS(=O)(=O)Nc1cccc(C2=NN(C(=O)c3ccccc3)C(c3cccs3)C2)c1 (stereo unspecified)	26.2%	?	13.1µM*	-16.4
O=C(c1ccccc1Nc1ccc(SC(F)F)cc1)N1CCCCCC1	?	?	?	-101.2*
COc1ccc2sc(-c3ccc(SC)cc3)c(-c3ccc(O)cc3)c2c1	nt	12.6µM*	nt	-6.7
Cc1cccc(N(C(=O)c2snc(C(N)=O)c2N)C(C(=O)NCC2CCCO2)c2ccc(N(C)C)cc2)c1C (stereo unspecified)	7.38µM*	-1.0%	?	51.9
CCOC(=O)c1ccc(NC(=O)NC2CC3CCC(C2)N3Cc2nnnn2C(C)(C)C)cc1 (stereo unspecified)	-12.9%	-15.1%	2.08µM*	-20.0
O=C(Nc1ccc(Cl)cc1)c1ccc2c(=O)n3c(nc2c1)CCCCC3	5.8%	?	6.1%	-21.5
O=C1COc2ccc(S(=O)(=O)CCC(=O)N3CCN(c4cccc(C(F)(F)F)c4)CC3)cc2N1	?	?	-9.8%	-67.9*
CCC1CCCCN1C(=O)Cn1c(=O)n(CCCCCC(=O)NCc2ccccc2Cl)c(=O)c2sccc21 (stereo unspecified)	nt	nt	nt	2.3
Cc1ccc(C(NC(=O)c2cccc(S(=O)(=O)N3CCN(C)CC3)c2)c2ccccc2)cc1 (stereo unspecified)	?	?	14.7µM*	-28.1
CCc1cccc(C)c1NC(=O)CCS(=O)(=O)c1ccc2c(c1)oc(=O)n2C	nt	nt	nt	0.6
O=C(/C=C/Nc1ccccc1)C(F)(F)F	8.7%	7.4%	7.1%	-79.7*

Screens deposited in PubChem by National Center for Advancing Translational Sciences (NCATS).
